TRAIL sens C8: caspase-8 TRAIL sensitization | NB7+C8 cells + TRAIL, ATPlite viability luminescence | inhibition (viability loss, TRAIL sensitization), % at 10 µM | 360,000 compounds, 1% hits | AID 624354;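 active = compounds causing at least 50% loss of cell viability in the single-dose screen, relative to plate controls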
PPC-1+TRAIL kill: kills PPC-1 cancer cells in the presence of TRAIL. 220,000 compounds, 0.41% hits. cell killing (% activity), % at 4 µM or 5 µM. PPC-1 cells + TRAIL, ATPLite viability luminescence. AID 1443;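 active = cell killing above 50% in the first pass at 4 µM, then a duplicate retest at 5 µM averaging 50% or more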;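 also: plate controls were cells with TRAIL plus DMSO for no effect and medium-only wells lacking cells for full effect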
SENP8 block-1: blocks the human protease SENP8. Q96LD8. purified SENP8, Z-RLRGG-aminoluciferin cleavage, luminescence. inhibition, % at 10 µM. 330,000 compounds, 1.2% hits. AID 2540; in the data active = inhibition above about 50%
Target sequence (Q96LD8 whole entry, looked up): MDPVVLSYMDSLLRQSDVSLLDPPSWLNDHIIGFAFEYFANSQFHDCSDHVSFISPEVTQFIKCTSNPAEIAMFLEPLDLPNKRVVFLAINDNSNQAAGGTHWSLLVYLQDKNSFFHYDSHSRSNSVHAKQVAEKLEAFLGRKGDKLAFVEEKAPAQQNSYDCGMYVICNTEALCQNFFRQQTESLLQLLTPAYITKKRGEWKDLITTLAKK
SENP7 block: SENP7 protease inhibition; Q9BQF6; recombinant SENP7, Z-RLRGG-aminoluciferin luminescence, 40 min; inhibition, % at 5 µM; 330,000 compounds, 1.5% hits; AID 434973;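 active = inhibition above about 50% at the single test dose, limit read from the data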;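 also: plate controls were DMSO with enzyme for no effect and no enzyme buffer wells for full effect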
Target sequence (Q9BQF6 706-1050 limits assumed): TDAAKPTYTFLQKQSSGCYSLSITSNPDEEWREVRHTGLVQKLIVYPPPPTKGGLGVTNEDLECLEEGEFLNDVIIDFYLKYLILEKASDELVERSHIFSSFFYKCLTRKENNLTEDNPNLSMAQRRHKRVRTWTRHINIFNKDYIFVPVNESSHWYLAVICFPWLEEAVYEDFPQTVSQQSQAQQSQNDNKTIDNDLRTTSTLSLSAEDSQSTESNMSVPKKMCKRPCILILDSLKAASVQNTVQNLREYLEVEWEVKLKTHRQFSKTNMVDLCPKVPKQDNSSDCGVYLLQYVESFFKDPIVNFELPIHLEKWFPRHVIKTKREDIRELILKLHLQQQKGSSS
SENP6 inh: inhibitors of human SENP6 protease; Recombinant SENP6 catalytic domain, aminoluciferin luminescence; inhibition, % at 10 µM; 330,000 compounds, 1.8% hits; AID 2599;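 active = inhibition above about 50% at the single tested dose, limit read from the data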;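 also: plate controls were DMSO wells with enzyme for no effect and DMSO wells lacking enzyme for full effect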
SENP8 block-2: inhibitors of human SENP8 protease. Q96LD8. recombinant SENP8, Nedd8 substrate fluorescence. inhibition, % at 20 µM. 360,000 compounds, 0.64% hits; in the data active = inhibition mostly above about 40%, no sharp cut-off; inactive = mostly below about 27%
SENP8 conf: human SENP8 inhibition, confirmed | shares compounds with SENP7 block | Recombinant SENP8, Z-RLRGG-aminoluciferin luminescence, 60 min | inhibition, % at 12.5 µM | 6,200 compounds, 40% hits;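 active = mean inhibition across replicates above about 50%, limit read from the data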
SENP6 conf: confirmation of human SENP6 protease inhibitors. 6,200 compounds, 58% hits. recombinant SENP6, Z-RLRGG-aminoluciferin luminescence. shares compounds with SENP7 block. inhibition, % at 12.5 µM
SENP7 confirm: human SENP7 inhibition, confirmed | recombinant SENP7, Z-RLRGG-aminoluciferin luminescence, 40 min | shares compounds with SENP7 block | inhibition, % at 12.5 µM | 6,200 compounds, 69% hits
Casp3 SENP sel: selectivity test for SENP inhibitors: human caspase-3 inhibition | shares compounds with SENP7 block | purified caspase-3, Z-DEVD-aminoluciferin luminescence, 60 min | inhibition, % at 12.5 µM | 6,200 compounds, 60% hits | AID 488918;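 active = mean inhibition above about 50%, limit read from the data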;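 also: plate controls were enzyme with DMSO for no effect and wells without caspase-3 for full effect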
SENP luc ctr: luminescence interference (SENP counter-screen). shares compounds with SENP7 block. Pre-incubated SENP8/Z-RLRGG-aminoluciferin, luciferase luminescence interference. inhibition, % at 12.5 µM. 6,200 compounds, 39% hits. AID 488919;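 active = mean inhibition above about 50% when retested at one dose, limit read from the data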;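 also: plate controls were DMSO wells with completed reaction for no effect and substrate without enzyme for full effect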
* hit, by the source's call; i = inactive; . = no result given. The list is not random: actives were taken first. Their share in the collection is about 3%.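 The calls were made as follows, unless noted: active = mean inhibition above about 50% in the one-dose retest (limit read from the data); inactive = the rest.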

SMILES	TRAIL sens C8	PPC-1+TRAIL kill	SENP8 block-1	SENP7 block	SENP6 inh	SENP8 block-2	SENP8 conf	SENP6 conf	SENP7 confirm	Casp3 SENP sel	SENP luc ctr
COc1cccc(N(C(=O)c2snc(C(N)=O)c2N)C(C(=O)NCC2CCCO2)c2cccs2)c1 (stereo not drawn)	-4	.	2	1	-12	-300	.	.	.	.	.
Nc1ccc(-n2nc3ccccc3n2)cc1	12	.	38	64*	41	-452	36	56*	87*	60*	67*
O=C(OCc1csc(-c2ccccc2)n1)c1ccccc1O	-7	-5	88*	91*	92*	12	86*	92*	99*	82*	40
Cc1ccc(S(=O)(=O)CC(=O)Nc2ncc([N+](=O)[O-])s2)cc1	-3	.	0	13	7	8	.	.	.	.	.
Clc1ccccc1-c1nc(-c2ccncc2)no1	3	19	75*	80*	81*	12	82*	84*	97*	84*	71*
CC(C)Cc1ccc(C(C)C(N)=NCCc2ccccc2)cc1 (stereo not drawn)	26	.	-12	-10	-35	20	.	.	.	.	.
CC(=O)Nc1cc2c(cc1[N+](=O)[O-])OCCO2	-9	7	-3	0	-33	10	.	.	.	.	.
Cc1cccc(-c2noc(-c3c(C)noc3C)n2)c1	7	19	57*	48	71*	26	29	38	52*	50	16
COc1cccc(C(=O)Nc2nc(C)cs2)c1	20	20	17	42	52*	15	31	32	72*	69*	50*
O=C(COC(=O)c1ccc([N+](=O)[O-])s1)NCc1ccccc1	-5	13	62*	48	73*	12	58*	72*	21	-1	-8
CC(C(=O)O)c1ccc(N2Cc3ccccc3C2=O)cc1 (stereo not drawn)	37	23	46	41	54*	-13	26	23	72*	78*	55*
C=C(Cl)COc1ccc2c(CCCC)cc(=O)oc2c1	5	27	-10	-2	-12	-129	.	.	.	.	.
O=C1/C(=C\c2ccncc2)CCc2ccccc21	20	.	14	60*	57*	4	76*	48	26	6	91*
COC(CNC(=O)c1cccnc1)OC	10	-5	0	2	0	1	.	.	.	.	.
Cc1cnc(C(=O)OCC(=O)NC(C)CCc2ccccc2)cn1 (stereo not drawn)	5	-7	4	-4	3	6	.	.	.	.	.
c1ccc(Nc2nc(-c3cccnc3)cs2)nc1	37	48	55*	81*	88*	4	17	35	88*	79*	16
COc1cccc(C(=O)NCC(=O)OCC(=O)Nc2cc(OC)c([N+](=O)[O-])cc2C)c1	12	-14	-5	1	-8	15	.	.	.	.	.
O=S(=O)(CCc1nc2ccccc2[nH]1)c1ccc(Cl)cc1	7	10	-12	-1	-3	30	.	.	.	.	.
Nn1c(SCC(=O)NCCCc2ccccc2)nnc1-c1cccnc1	3	14	-1	3	6	22	.	.	.	.	.
Cc1cccc(N/C(N)=N/c2nc(C)cc(=O)[nH]2)c1	-4	7	-4	7	16	2	.	.	.	.	.
Cc1cc(C)c2c(N)c(-c3nc4ccccc4[nH]3)sc2n1	-2	-1	-4	1	-8	-485	.	.	.	.	.
CC1(C)Cc2c(cnn2-c2cccc(F)c2)C(NC(=O)CCc2cnccn2)C1 (stereo not drawn)	0	.	8	4	4	-1	.	.	.	.	.
CC(C)(C)c1ccc(C(=O)NCCc2ccccc2)cc1	40	.	20	33	42	10	.	.	.	.	.
Cc1ccc(NC(CC(=O)c2ccccc2)C(=O)O)cc1Cl (stereo not drawn)	31	11	74*	65*	-8	-34	-12	8	18	36	19
N#CC(=C1CCCC1)c1nc(-c2ccccc2O)cs1	38	29	63*	90*	86*	5	9	33	40	53*	55*
SMILES	TRAIL sens C8	PPC-1+TRAIL kill	SENP8 block-1	SENP7 block	SENP6 inh	SENP8 block-2	SENP8 conf	SENP6 conf	SENP7 confirm	Casp3 SENP sel	SENP luc ctr
CCCCNc1c(-c2cccc(SC3CCCCC3)c2)nc2ccc(Cl)cn12	-4	.	-3	-5	-11	-484	.	.	.	.	.
CC(=O)Nc1ccccc1C(=O)C(=O)Nc1ccc(C)c(C)c1	9	15	-6	2	2	12	.	.	.	.	.
NC1=C(Br)C(=O)c2ccccc2C1=O	28	16	54*	49	76*	104*	36	63*	27	78*	2
COc1ccc(C(=O)Nc2nc3ccccc3s2)cc1	60*	.	89*	93*	96*	-28	-9	94*	101*	88*	85*
Oc1ccc(/C=N/Nc2cc(N3CCCC3)nc(N3CCCC3)n2)cc1	9	4	36	78*	49	4	11	61*	79*	10	7
COc1ccccc1N1CCN(c2ccc3c(c2)S(=O)(=O)c2cccc(C(=O)NCc4cccc(F)c4)c2C3=O)CC1	2	.	.	.	.	20	.	.	.	.	.
Cc1cc(NC(=O)c2ccccc2)ncc1NC(=O)c1ccco1	10	3	80*	91*	91*	-2	89*	88*	99*	96*	87*
O=C(O)c1csc(-c2cccs2)n1	-1	8	57*	-4	-8	-8	2	2	2	-2	-1
Cc1ccc(C)c(NC(=S)N2CCC(NC(=O)c3ccco3)CC2)c1	-12	.	3	-2	7	15	.	.	.	.	.
O=C(Cc1cccs1)Nc1ccccc1C(=O)O	-10	1	45	31	63*	6	52*	50*	84*	88*	71*
O=C(O)c1ccc(N/N=C/C(Br)=C/c2ccccc2)cc1	11	-2	96*	83*	101*	-42	99*	100*	103*	85*	96*
c1ccc2nc(-c3nc4ccccc4o3)ccc2c1	76*	23	97*	100*	98*	-296	98*	100*	102*	99*	95*
Cc1c(C)c2ccc(OCc3ccc(C(=O)O)o3)c(C)c2oc1=O	0	-6	65*	50*	77*	-299	9	66*	79*	16	57*

High-throughput results as filed in PubChem BioAssay.
